Values joined by “and” are separate entries in the source; they are usually repeats but may differ in a detail not shown here. Equal entries are not always repeated. The campaign covered roughly 2,100 compounds. About 650 (31%) were called active. Another 16% or so got no clear call; they are omitted. Calls come from the whole dose curve; as a rule, active = well fitted inhibition curve with a large enough effect; inconclusive = small, poorly fitted or top-dose-only effect; inactive = flat fitted curve, though single readings scatter. The list shows a part of the results. Where a call stands in place of a potency, no number is given.
Potency is the fitted concentration of half-maximal effect.

The nature of this experiment: qHTS for inhibitors of Vif-A3G interactions: Cherry picks. Note: nearly all actives have a fitted effect of over 80% in size. To be noted: HeLa A3G-eYFP + Vif (tagged APOBEC3G with the HIV-1 protein that degrades it), 24 h; Potency: eYFP fluorescence increase; series mostly up to 36.9 µM. The gist of the method:
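Cherry-picked compounds tested at several concentrations on A3G-eYFP/Vif HeLa cells for 24 hours; loss of Vif-driven degradation read as eYFP fluorescence by cytometric plate imaging, 488 nm excitation, 500-530 nm emission.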
Background: Quantitative high-throughput screening tests each substance at several concentrations.
Take `O=C(OCC12CC3CC(CC(C3)C1)C2)c1ccc(NCc2cc(O)ccc2O)cc1`: the Potency result was “inactive”. Take `COc1ccc(NS(=O)(=O)c2cc(NC(=O)c3ccc(=O)[nH]c3)ccc2N2CCCC2)cc1`: the Potency entry is “inactive”. The same measure for `COc1ccc(C(=O)N/N=C/c2ccccc2OC(=O)c2ccccc2)cc1`: “inactive”; for `Cn1cc(C2=C(c3ccc(Cl)cc3Cl)C(=O)NC2=O)c2ccccc21`: 13 µM (active) and 18.4 µM (active); for `COc1ccc(-c2nc3cnccn3c2NC2CCCCC2)cc1-c1cccc(Cl)c1`: “inactive”. As for `COc1cc(OC)cc(C(=O)N2CC(=O)Nc3ccccc32)c1`, the entry is “inactive”.

With `N#C/C(=C\c1cccc(O)c1)c1nc2ccccc2o1`, the Potency was 3.14 µM (active).

As for `C/C(CC(=O)NCc1ccco1)=N\NC(=O)COc1ccc(Cl)cc1Cl`, the Potency result is “inactive”.

As for `O=c1[nH]ncc2c3ccccc3n(Cc3cccc(Cl)c3)c12`, the Potency is 23.1 µM (active).

As to `Cc1ccc(NC(=S)N=Nc2c(O)n(C)c3ccc(S(=O)(=O)N4CCOCC4)cc23)cc1`, the Potency entry is “inactive”.

For the compound `NNC(=O)c1cc2sccc2s1`, the Potency entry is “inactive”. The same measure for `COc1ccc(S(=O)(=O)Nc2cccc3ccccc23)cc1`: “inactive”. As for `Cc1cccc(Cn2c(=O)n(CCCC(=O)NCc3ccco3)c(=O)c3ccccc32)c1`, the entry is “inactive”.

Turning to `CCOC(=O)c1ccc(NC(=O)Cn2ncc(Cl)c(Cl)c2=O)cc1`, the Potency entry is “inactive”. For the compound `O=C(CC1CC2CCC1C2)Nc1nc(-c2ccccn2)cs1` (stereo not given), the Potency result is “inactive”. The same measure for `COc1ccc(OC)c(C2C=C(c3ccc(C)c(C)c3)Nc3nnnn32)c1` (stereo not given): “inactive”. As for `COc1ccc(C2CC(c3ccncc3)=NN2c2ccc(S(N)(=O)=O)cc2)cc1` (stereo not given), the figure is 10.3 µM (active). In the case of `CN(C)c1ccc2nc3c(=O)[nH]c(=O)nc-3n(CC(O)C(O)C(O)CO)c2c1` (stereo not given), the Potency result was “inactive”. For the compound `O=C(NCc1ccccc1)C1Cc2c(-c3cccc(F)c3)ccnc2O1` (stereo not given), the Potency result was “inactive”.

Take `COCCNC(=S)NN=C1CCCCCC1`: the Potency entry is “inactive”. As for `CCOc1cc(S(=O)(=O)NCc2ccc(OC)cc2)c(OCC)cc1-n1cnnn1`, the entry is “inactive”; as for `CCN(CC)c1ccc(/C=C/C2=C3C=CC=CC3NC=C2)cc1` (stereo not given), 18.4 µM (active); as for `C=C(/C=C/c1ccc(N(C)C)cc1)c1nc2ccccc2s1`, 18.4 µM (active). The same measure for `CCCN1C(=O)/C(=C\C=C2\N(CC)c3ccccc3C2(C)C)SC1=S`: 3.26 µM (active). As for `CCSc1nc2ccccc2n1C(=O)/C=C/c1ccc(OC)c(OC)c1`, the Potency result is “inactive”.

For the compound `COc1ccc(C(=O)Nc2ccc3c(c2)N(C)C(=O)c2ccccc2S3)cc1OC`, the Potency result is “inactive”. The same measure for `CN(C)c1ccc(/C=C/c2cc(/C=C/c3ccc(N(C)C)cc3)c3ccccc3n2)cc1`: 6.51 µM (active).

On to `CC(/C=N/NC(=O)c1cc(-c2ccc3ccccc3c2)n[nH]1)=C\c1ccco1`, for which the Potency result was “inactive”. The same measure for `CCN1/C(=C/c2cccc[n+]2C)Sc2ccc(OC)cc21`: 16.4 µM (active); for `Nc1nc(-c2cc(O)ccc2[N+](=O)[O-])cc(-c2ccccc2)c1[N+](=O)[O-]`: 15.8 µM (active). Take `CC(=O)Nc1ccc(-c2ccnc3c2CC(C(=O)NCc2cccc(Cl)c2)O3)cc1` (stereo not given): the Potency entry was “inactive”. For `COc1ccc(CNCC(=O)Nc2ccccc2-n2cccc2)cc1`, the Potency entry is “inactive”. As to `CN(C)c1ccc(/C=C/C(=O)c2c(O)c3ccccc3oc2=O)cc1`, the Potency was 1.46 µM (active).

For `CC(=O)Nc1ccc(-c2ccnc3c2CC(C(=O)Nc2cccc(N(C)C)c2)O3)cc1` (stereo not given), the Potency entry was “inactive”. As for `Cc1cccc(Nc2nc(N)nc(-c3oc4ccccc4c3C)n2)c1`, the entry is “inactive”. For the compound `COc1ccc(Cn2c(C)nc3c(c2=O)c2nc4ccccc4nc2n3Cc2ccco2)cc1`, the Potency was 5.8 µM (active).

With `CSc1nc2ccccc2cc1/C=C(\C#N)c1cccc(C)c1`, the Potency entry is “inactive”. As for `O=C(NC(=S)N1CCN(C2CCCCC2)CC1)c1ccccc1`, the entry is “inactive”. In the case of `COc1ccc(OC)c(NS(=O)(=O)c2ccc(Cl)s2)c1`, the Potency result is “inactive”. As for `OCC[n+]1ccc(/C=C/c2c[nH]c3ccccc23)cc1`, the figure is 10.3 µM (active); as for `CCN(CC)c1ccc2cc(C(N)=O)c(=N)oc2c1`, 23.1 µM (active). As for `Cc1cc(C)nc(Nc2n[nH]c(COc3cccc4ccccc34)n2)n1`, the Potency entry is “inactive”. The same measure for `CN(C)c1ccc(/C=C(\C#N)c2nc3ccccc3c(=O)[nH]2)cc1`: 0.58 µM (active); for `COc1cccc(CNCCSc2nnnn2C)c1OCc1ccc(F)cc1`: “inactive”; for `Cc1cccc(/C=C/C(=O)c2ccc([N+](=O)[O-])o2)c1`: “inactive”. As for `Cc1ccc(Cl)cc1NC(=O)Nc1cn(CC(C)C)c(=O)c2ccccc12`, the Potency entry is “inactive”.

Regarding `c1ccc2c(CCc3c[nH]c4ccccc34)ccnc2c1`, the Potency was 23.1 µM (active). In the case of `Cc1ccc(S(=O)(=O)Nc2cc(-c3nn(C)c(=O)c4ccccc34)ccc2N2CCOCC2)cc1`, the Potency entry was “inactive”. Take `CC(=O)Nc1ccc(S(=O)(=O)N2CCSc3ccccc32)cc1`: the Potency entry was “inactive”. As to `CCOc1ccc(S(=O)(=O)NCc2ccccn2)cc1NC(=O)c1ccccc1`, the Potency result is “inactive”. As for `O=C(NC(=S)Nc1ccccc1N1CCCCC1)c1ccccc1`, the entry is “inactive”; as for `Cc1cc(N2CCCC2)ccc1/C=C1/C(=O)N(C)C(=S)N1C`, 18.4 µM (active); as for `O=C1c2ccccc2C(=O)c2c(/C=C/N3CCCCC3)ccnc21`, 18.4 µM (active).

In the case of `O=C1CC(c2ccccc2)Cc2[nH]c(=O)c(-c3nc(-c4cccc(Cl)c4)cs3)cc21` (stereo not given), the Potency result is “inactive”. On to `COCCCNc1nc2ccccc2nc1NS(=O)(=O)c1ccccc1`, for which the Potency entry was “inactive”.

Turning to `Cc1cc(/C=N/NC(=O)c2cc3ccccc3o2)c(C)n1C`, the Potency entry is “inactive”. As for `COc1cccc(Cn2c3ccc(NC(=O)CCc4ccc(F)cc4)cc3c(=O)n2C)c1`, the entry is “inactive”. As for `COC(=O)C1=C(Nc2ccc(C)cc2)C=C(C)C(C(=O)OC)C1c1cccc(OC)c1` (stereo not given), the entry is “inactive”. As for `CCOC(=O)c1sc2cc([N+](=O)[O-])cc(SCC(C)C)c2c1N`, the figure is 2.91 µM (active). `COc1cccc(NC(=O)c2oc3ccc(S(=O)(=O)N4CCC5(CC4)OCCO5)cc3c2C)c1`: the Potency entry is “inactive”. In the case of `C=CCSc1nc2sc3c(c2c(=O)n1CC)CCC3`, the Potency result is “inactive”. On to `O=C(N/N=C/c1ccc2c(c1)OCO2)c1ccc2c(c1)OCCO2`, for which the Potency entry was “inactive”.

Regarding `NNC(=S)Nc1c(F)cc(F)cc1Br`, the Potency result was “inactive”.

Consider `O=C(c1ccccc1)C1C(=O)c2ccccc2C1=O`, for which the Potency entry was “inactive”.

For `O=C(NCc1ccco1)C1Cc2c(-c3cccc(F)c3)ccnc2O1` (stereo not given), the Potency entry was “inactive”. As for `CCCn1c(CN2CCN(C(=O)OCC)CC2)nc2cc(NC(=O)C(C)C)ccc21`, the entry is “inactive”; as for `CC1(C)CCN2CCC(C)(C)c3c(O)ccc1c32`, 14 µM (active).

On to `COc1ccc(-n2c(O)c(/C=N/NS(=O)(=O)c3ccc(C)c([N+](=O)[O-])c3)c3ccccc3c2=O)cc1OC`, for which the Potency was 11.6 µM (active). Take `CC[N+](C)(C)c1ccc(/C=C/c2ccncc2)cc1`: the Potency is 20.6 µM (active). The same measure for `O=C1c2cccc3c(N4CCCCC4)ccc(c23)C(=O)N1CCO`: 17.7 µM (active).

For `CC1(C)Cc2nc3sc4c(=O)n(CC(=O)NCc5ccccc5)cnc4c3cc2CO1`, the Potency result is “inactive”. Turning to `NC(=O)CSc1nc2c(sc3ccccc32)c(=O)n1CCCC(=O)NCC1CCCO1` (stereo not given), the Potency entry is “inactive”. As for `CCOc1ccccc1Oc1nc(C)nc2c1oc1ccccc12`, the entry is “inactive”. As for `COc1ccc(S(=O)(=O)Nc2cc(Sc3ncn[nH]3)c(O)c3ccccc23)cc1`, the Potency entry was “inactive”.

As to `O=C(Nc1ncc(Cc2ccc(SC(F)F)cc2)s1)c1ccccc1`, the Potency entry is “inactive”.

`CN(C)c1ccc(/C=C/C=C/c2ccnc3ccccc23)cc1`: the Potency is 5.8 µM (active). For the compound `CNc1ccc(/C=C/c2ccnc3ccccc23)cc1`, the Potency was 18.4 µM (active). As for `COc1ccc(-c2coc3cc4oc(=O)cc(-c5ccccc5)c4cc23)cc1F`, the entry is “inactive”; as for `C/C(=N\Nc1nc(C)cc(-c2ccccc2)n1)c1ccc(F)cc1`, “inactive”. The same measure for `Cc1c(C(=O)N2CCOCC2)[nH]c2c1C(=O)CC(c1ccccc1Cl)C2` (stereo not given): “inactive”; for `C#CCSc1nc(-c2cccs2)ccc1C#N`: 8.2 µM (active).

Take `O=C(N/N=C/c1ccc([N+](=O)[O-])o1)c1sc2ccccc2c1Cl`: the Potency is 18.4 µM (active). As for `CCOc1cc(Br)cc(/C=C2\SC(=Nc3ccccc3)NC2=O)c1O`, the entry is “inactive”; as for `CC1(C)CC(=O)C(C=Nc2cc(C(=O)c3ccccc3)ccc2N)=C(O)C1`, 20.6 µM (active); as for `O=C(NNC1=Nc2cccc3cccc1c23)c1ccc(Br)cc1`, 18.4 µM (active). As for `Brc1ccc2c(c1)[C@H]1OCC[C@H]1[C@@H](c1cccs1)N2`, the entry is “inactive”.

Consider `CCCN1CCc2c(sc(NC(=O)c3ccc(S(=O)(=O)N(C)c4ccccc4)cc3)c2C(N)=O)C1`, for which the Potency was 16.4 µM (active). The same measure for `O=[N+]([O-])c1ccc(N/N=C\c2cccn2-c2ccccc2)nc1`: “inactive”.

On to `Cc1ccc(C(=O)CSc2nc(-c3ccccc3)ccc2C#N)cc1`, for which the Potency is 18.4 µM (active). With `CC[n+]1c(/C=C/Nc2ccccc2)oc2ccccc21`, the Potency was 14.6 µM (active). As for `CN(C)c1ccc(/C=C2\SC(=S)N(Nc3ncc(C(F)(F)F)cc3Cl)C2=O)cc1`, the figure is 3.66 µM (active). Regarding `O=C(NC(=S)Nc1ccc(-c2ccccc2)cc1)c1ccccc1`, the Potency result was “inactive”. The same measure for `CCCn1c(SCC(=O)Nc2ccccc2OC)nnc1-c1ccco1`: “inactive”; for `COc1cc(C2C3=C(COC3=O)Oc3cc4c(cc32)OCO4)ccc1OC(C)=O` (stereo not given): “inactive”; for `COc1ccc(O)c(C(=O)c2coc(=N)c(C(=O)Nc3ccc(SC(F)F)cc3)c2)c1`: 23.1 µM (active).

Values taken from PubChem BioAssay AID651812 (National Center for Advancing Translational Sciences (NCATS), 2012).
